Bioassay records: PubChem, National Center for Advancing Translational Sciences (NCATS)
Six1-Eya2 inh – inhibitors of human Six1/Eya2 interaction; Q15475+O00167; AlphaScreen GST-Six1/His-Eya2 binding, biochemical; stronger effect = lower value; activity change, % (test concentration not listed); 0.56% of 360,000 active; AID 651725; in the data active means activity change below about -65%; inconclusive means mostly about -30% to -63%
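AlphaScreen luminescence read after one hour at 37 °C in darkness. Pin-transferred compounds met GST-Six1 and His-Eya2 protein (5X stock 250 nM/500 nM) plus glutathione donor and Ni-chelate acceptor beads (5X, 50 ug/mL).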
TDP1 inh – TDP1 (human) enzyme inhibition; Q9NUW8; recombinant TDP1, AlphaScreen DNA substrate cleavage; Potency, µM (highest dose often 130 µM), hits mostly inhibitors; 0.28% of 350,000 active; further: nearly all actives have a fitted effect of over 40% in size
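Here, a 5' biotin and 3' phosphotyrosine-FITC DNA oligonucleotide reports Tdp1 activity: intact substrate bridges AlphaScreen beads, while cleavage leaves a 3' phosphate and drops signal. All incubations at room temperature.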
JMJD2A Tudor – inhibitors of human JMJD2A Tudor domain. O75164. AlphaScreen JMJD2A-Tudor / H3K4me3 peptide binding. Potency, µM (titrated, usually from 114 µM), hits mostly inhibitors. 4.4% of 390,000 active. AID 504339; further: nearly all actives have a fitted effect of over 50% in size
Target sequence (O75164 whole entry, looked up, the tested form may be a part): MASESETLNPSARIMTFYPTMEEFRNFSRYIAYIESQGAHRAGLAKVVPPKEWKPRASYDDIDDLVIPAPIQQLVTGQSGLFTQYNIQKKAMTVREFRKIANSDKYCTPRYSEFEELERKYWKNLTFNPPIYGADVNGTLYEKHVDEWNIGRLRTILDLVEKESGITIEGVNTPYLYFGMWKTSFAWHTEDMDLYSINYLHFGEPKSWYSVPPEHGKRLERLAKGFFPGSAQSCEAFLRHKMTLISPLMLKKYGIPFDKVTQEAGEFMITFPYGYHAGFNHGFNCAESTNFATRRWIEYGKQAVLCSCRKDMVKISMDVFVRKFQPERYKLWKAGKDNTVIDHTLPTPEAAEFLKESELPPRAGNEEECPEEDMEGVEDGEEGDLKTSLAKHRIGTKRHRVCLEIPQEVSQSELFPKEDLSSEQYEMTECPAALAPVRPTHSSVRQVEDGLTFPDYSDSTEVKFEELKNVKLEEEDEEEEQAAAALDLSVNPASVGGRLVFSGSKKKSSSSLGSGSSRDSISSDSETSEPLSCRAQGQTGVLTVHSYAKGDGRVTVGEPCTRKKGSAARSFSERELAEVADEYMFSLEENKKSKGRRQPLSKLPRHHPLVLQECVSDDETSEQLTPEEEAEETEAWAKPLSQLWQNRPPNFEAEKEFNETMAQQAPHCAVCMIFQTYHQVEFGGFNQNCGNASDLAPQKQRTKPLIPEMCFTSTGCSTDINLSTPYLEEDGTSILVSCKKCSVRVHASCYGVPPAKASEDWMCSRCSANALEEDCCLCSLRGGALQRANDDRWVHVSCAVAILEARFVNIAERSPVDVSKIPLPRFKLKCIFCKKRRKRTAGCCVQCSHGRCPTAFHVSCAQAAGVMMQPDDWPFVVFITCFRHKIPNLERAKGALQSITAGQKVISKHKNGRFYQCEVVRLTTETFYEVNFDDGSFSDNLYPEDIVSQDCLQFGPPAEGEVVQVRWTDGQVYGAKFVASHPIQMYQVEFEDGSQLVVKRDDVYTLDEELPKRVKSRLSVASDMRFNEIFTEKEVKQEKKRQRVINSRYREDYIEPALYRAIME
BAZ2B inh – BAZ2B (human) inhibition | Q9UIF8 | Potency, µM (highest dose often 114 µM), usual class: inhibitors | AlphaScreen BAZ2B-H3K14Ac peptide displacement | 4.4% of 360,000 active; further: nearly all actives have a fitted effect of over 60% in size
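BAZ2B (50 nM) with biotin-H3(5-23)K14Ac peptide (50 nM) in PBS pH 7.4, 0.01% Tween-20, preformed 30 min, then compound 30 min at room temperature; top concentration 110uM. AlphaScreen streptavidin donor/nickel chelate acceptor beads (10 ug/mL final), 20 min dark, signal read.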
HP1b binding inh – blocks HP1-beta chromodomain binding to methylated histone tails | P83916 | AlphaScreen HP1-beta / biotin-H3K9me3 peptide binding | Potency, µM (series often up to 114 µM), most hits filed as inhibitors | 0.56% of 390,000 active; further: nearly all actives have a fitted effect of over 70% in size
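AlphaScreen: HP1-beta (50 nM) preformed 30 min with biotin-H3(1-18)K9me3 peptide (50 nM) in PBS pH 7.4, 0.01% Tween-20. Compound added for 30 min at RT, then streptavidin donor/nickel chelate acceptor beads (10 ug/mL) for 30 min.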
CtBP-E1A inh – CtBP/E1A binding inhibition; AlphaScreen GST-E1A/His-CtBP binding, 1536-well; stronger effect = lower value; 0.49% of 340,000 active; activity change, % (no concentration beside the values); in the data active means activity change below about -65%; inconclusive means mostly about -30% to -63%
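In 5 uL wells, 23 nL compound meets equimolar GST-E1A and His-CtBP (5X stock 125 nM each) for 2 h, 37 °C. Beads (5X, 50 ug/mL) then 1 h, 37 °C, dark.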
Numbers stand for hits; - = inactive; ? = inconclusive; . = not tested or not shown. Only some compounds are listed: those with a hit (about 5.3% of all), similar ones and a draw of the others. Unless noted, the call rests on the fitted dose curve; in most records, active means well fitted inhibition curve with a large enough effect; inconclusive means small, poorly fitted or top-dose-only effect; inactive means no such curve, though single readings can be large or run the other way.

SMILES	Six1-Eya2 inh	TDP1 inh	JMJD2A Tudor	BAZ2B inh	HP1b binding inh	CtBP-E1A inh
CC(=O)N1CCN(C(=S)NCCc2ccccc2)CC1	-	-	-	-	-	.
COc1ccc(N2Cc3cccc(C(=O)Nc4ccc(F)cc4)c3C2=O)cc1	.	-	-	.	-	.
COc1ccc(C=CC(=O)c2c(OC)cc(OC)c(OC)c2O)cc1	-	.	?	.	40µM	-
O=C(Nc1ccccc1C(=O)O)c1ccc(NC(=O)C2CC2)cc1	-81	-	-	-	-	?
COc1ccc2oc(=O)c(C(=O)Nc3ccccc3C)cc2c1	?	.	-	50µM	-	.
Cc1ccc(NC(=O)CC(C)S(=O)(=O)c2ccc3c(c2)NC(=O)CO3)cc1Cl (stereo unspecified)	.	-	-	-	-	.
COCCNCc1cc(C)n(-c2cc(S(=O)(=O)N3CCOCC3)ccc2N2CCCC2)c1C	-	.	5µM	.	-	-
COc1cccc(N2CCN(C(=O)Cn3ncc4c(=O)oc5ccccc5c43)CC2)c1	.	-	-	-	-	.
CCOc1ccc(NC(=O)C(=O)NCCc2csc(-c3ccc(F)cc3)n2)cc1	.	-	?	-	-	.
CCOC(=O)/C(N=Nc1ccc(C(=O)O)cc1[N+](=O)[O-])=C(\C)O	-	-	-	.	-	-
O=c1[nH]c(N/N=C\c2ccc(F)cc2)nc2ccccc12	-	-	-	-	-	-
O=C(c1cc(-c2ccncc2)nc2ccc(Cl)cc12)N1CCN(Cc2ccc3c(c2)OCO3)CC1	-	-	?	40µM	-	-
O=C(Nc1cccc(Cl)c1)c1cc(N=Nc2ccc([N+](=O)[O-])cc2Cl)ccc1O	-	-	4.5µM	2.8µM	?	.
c1ccc(NCCCNc2ccccc2)cc1	-	-	?	50.1µM	-	-
Cc1ccc(CN2C(=O)c3ccccc3Sc3ccc(C(=O)NC4CCCCC4)cc32)cc1	.	-	-	-	-	.
Cc1nc(-c2ccc(S(=O)(=O)Nc3ccc(OC(F)(F)F)cc3)cc2)co1	.	-	-	-	-	.
COc1ccc(OC)c(C2=Nn3c(nnc3-c3cc(OC)ccc3OC)SC2)c1	.	-	?	.	.	.
CCOc1ccccc1Nc1sc(C(=O)c2ccc(Cl)cc2)c(N)c1C#N	.	-	-	-	-	.
Oc1cc(O)cc(/C=C/c2ccc(O)c(O)c2)c1	?	-	45µM	?	16µM	-
O=C1/C(=C\c2ccc(O)c(O)c2)N=C2CCCCCN12	-	-	3.2µM	?	-	-
COc1ccc(/C=N/c2nc3ccccc3n2C)cc1OC	-	-	-	-	-	-
O=C(O)c1ccc(Nc2nc(-c3cc4ccccc4oc3=O)cs2)cc1O	-	79µM	32µM	28µM	32µM	-
Cc1ccc(Nc2c(-c3c[nH]c4ccccc34)nc3ccccn23)cc1	.	-	22.4µM	17.8µM	?	.
O=C(CNCc1ccccn1)Nc1cc(C(F)(F)F)ccc1N1CCOCC1	-	-	45µM	45µM	-	?
COc1ccccc1NC(=O)CSc1ncc2c(n1)-c1cc(Cl)ccc1N(Cc1ccccc1)S2(=O)=O	.	-	-	-	-	.
SMILES	Six1-Eya2 inh	TDP1 inh	JMJD2A Tudor	BAZ2B inh	HP1b binding inh	CtBP-E1A inh
O=C(O)c1ccccc1Nc1ccc([N+](=O)[O-])c2nonc12	-	.	-	39.8µM	?	-
CCOc1ccc(CCNC(=O)CSc2n[nH]c(N)n2)cc1OCC	-	-	18µM	-	?	-
CCc1ccccc1NC(=O)CN1C(=O)COc2ccc(S(=O)(=O)Nc3ccccc3)cc21	.	-	-	-	-	.
N=C1C(c2ccccc2)=C(O)CN1c1cccc(S(N)(=O)=O)c1	-	-	-	-	-	-
CC(C)(C)n1cnc2cc(NCc3ccccc3Cl)ccc21	.	-	40µM	32µM	?	.
CC(=O)Nc1ccc(/C=C/c2nc3ccccc3[nH]c2=O)cc1	-	-	-	-	-	-
Cc1nn(-c2ccc(F)cc2)c(Cl)c1/C=N/NC(=O)c1cccs1	-	79µM	-	-	-	-
CCn1c(=O)n(-c2ccc(F)c(Cl)c2)c(=O)c2sc3ccccc3c21	.	-	-	-	-	.
CCC(=O)N1c2ccc(S(=O)(=O)CCC(=O)NCc3ccc4c(c3)OCO4)cc2CC1C (stereo unspecified)	-	-	50.1µM	-	-	-
O=C(Cn1nnc(-c2ccc(Cl)cc2)n1)NCc1ccco1	-	?	-	50µM	-	.
COc1ccc(S(=O)(=O)C(C#N)c2nc3ccccc3nc2N2CCC(C)CC2)cc1 (stereo unspecified)	.	-	.	45µM	.	.
CCOc1ccc(CNC(=O)Cn2nc(C)n3cccc3c2=O)cc1	.	-	-	-	-	.
O=[N+]([O-])c1cccc(N/N=C/c2ccc(N3CCOCC3)cc2)c1	-	-	35.5µM	17.8µM	39.8µM	-
Cc1cccc(Nc2c3c(nc4nncn24)CCC3)c1C	.	-	-	-	-	.
Cc1cccc(OC(C)C(=O)N2CCC(c3nc4ccccc4o3)CC2)c1C (stereo unspecified)	.	-	-	-	-	.
O=C(NNC(=O)C12CC3CC(CC(C3)C1)C2)c1cnccn1	-	-	-	-	-	-
NC(c1csc(Nc2cnccn2)n1)C1CCCCC1 (stereo unspecified)	-	.	.	.	.	-70.4
COc1cc(-c2nnc(NC(=O)c3ccc(S(=O)(=O)N4CCOCC4)cc3)o2)cc(OC)c1OC	.	-	.	-	.	.
COCCn1c(C)cc(C2=NNC(=Nc3ccccc3)SC2)c1C	-	-	-	50µM	-	-
Cc1nn(C)cc1CN(C)C(=O)c1ccc(OC2CCN(Cc3ccccn3)CC2)cc1	-	-	56.2µM	?	-	-
O=C(O)c1cccnc1Cl	-	-	-	?	-	-
CC1=C(C(=O)NCc2ccccn2)C2(CCC(C)CC2)OC1=O (stereo unspecified)	-	-	28µM	79µM	-	-
